# Assays:
# Test in all cases: PBM binding z-score (relative to random genomic background probes); higher = stronger binding; sequences stand for … in GC…GCGATTGACAGCGTAGAATGAAGG
# [1] = test system: PPARg:RXRa DBDmut IVT, anti-RXR (DBD mutation: RXRa K156A/R161A, NR concentration 270 nM, RXRa partner concentration 90 nM)
# Procedure, shortened: (§1)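 Random background probes are the reference for binding z-scores. These scores derive from regression-normalized fluorescence on custom Agilent 4×180K protein-binding microarrays incubated 1 h with ligand-free nuclear receptor dimers. Binding was detected with antibodies against each partner (one per run).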
# [2] = test system: PPARg:RXRa IVT, anti-PPARg (NR concentration 270 nM, RXRa partner concentration 90 nM)
# Procedure, shortened: as §1
# [3] = test system: PPARg DBDmut:RXRa IVT, anti-PPARg (DBD mutation: PPARg1 K132A/R137A, NR concentration 270 nM, RXRa partner concentration 90 nM)
# Procedure, shortened: as §1
# [4] = test system: PPARg DBDmut IVT, anti-PPARg (DBD mutation: PPARg1 K132A/R137A, NR concentration 270 nM)
# Procedure, shortened: as §1
# [5] = test system: PPARg homodimer (NR concentration 180 nM)
# Procedure, shortened: as §1
# [6] = test system: PXR:RXRa (NR concentration 270 nM, RXRa partner concentration 90 nM)
# Procedure, shortened: as §1
# [7] = test system: PXR homodimer (NR concentration 270 nM)
# Procedure, shortened: as §1
# [8] = test system: RARa:RXR (NR concentration 270 nM, RXRa partner concentration 90 nM)
# Procedure, shortened: as §1
# [9] = test system: RARa homodimer (NR concentration 270 nM)
# Procedure, shortened: as §1
# [10] = test system: RARb:RXRa (NR concentration 270 nM, RXRa partner concentration 90 nM)
# Procedure, shortened: as §1
# [11] = test system: RARb homodimer (NR concentration 270 nM)
# Procedure, shortened: as §1
# [12] = test system: RARg:RXRa (NR concentration 270 nM, RXRa partner concentration 90 nM)
# Procedure, shortened: as §1
# [13] = test system: RARg homodimer (NR concentration 270 nM)
# Procedure, shortened: as §1
# [14] = test system: RXRa DBDmut IVT, anti-RXR (DBD mutation: RXRa K156A/R161A, NR concentration 90 nM)
# Procedure, shortened: as §1
# [15] = test system: RXRa homodimer (NR concentration 180 nM)
# Procedure, shortened: as §1
# [16] = test system: THRa:RXRa (NR concentration 90 nM, RXRa partner concentration 90 nM)
# Procedure, shortened: as §1
# [17] = test system: THRa homodimer (NR concentration 90 nM)
# Procedure, shortened: as §1
# [18] = test system: VDR homodimer (NR concentration 270 nM)
# Procedure, shortened: as §1
Sequence,PBM binding z-score [1],PBM binding z-score [2],PBM binding z-score [3],PBM binding z-score [4],PBM binding z-score [5],PBM binding z-score [6],PBM binding z-score [7],PBM binding z-score [8],PBM binding z-score [9],PBM binding z-score [10],PBM binding z-score [11],PBM binding z-score [12],PBM binding z-score [13],PBM binding z-score [14],PBM binding z-score [15],PBM binding z-score [16],PBM binding z-score [17],PBM binding z-score [18]
CGTCCAAGGTCAAAGGTCAGTGAGGAGATGACGG,4.27,5.57,0.435,-0.522,6.24,7.08,2.54,8.87,5.49,5.85,5.41,8.78,8.47,3.92,10.4,4.81,2.98,4.41
ATACCAATGTGATCGTGAGGTCGTTGATACTAAC,-0.174,0.568,0.648,1.38,0.242,2.06,1.23,1.39,-0.115,0.569,0.979,0.681,0.227,0.777,1.06,2.45,2.24,2.83
CCTATTAGTTGACCATACGGGCAACCGAAGCTCG,0.407,0.329,0.889,0.71,1.39,-0.0836,0.786,-0.218,1.26,0.631,1.12,0.753,0.421,0.337,0.116,0.0977,0.187,0.509
CCTTACGGGTGACGAGGTTATAGCACGACGAGCG,1.91,2.65,0.21,-0.275,1.21,0.931,-0.0569,1.52,0.128,1.1,1.05,1.29,0.849,-0.461,1.95,1.33,0.317,0.36
TCTTCTAGATCAAAGGTTAAGAAAGCCGAAGCCT,2.42,3.52,0.463,0.915,1.09,1.63,-0.258,2.74,0.0747,1.98,1.54,1.99,1.03,0.838,2.95,1.51,-0.597,0.119
CTCGAAAGGTCGGTTGAGGTGAGGATACGGATAA,-0.21,1.07,0.312,-0.445,1.24,3.06,0.154,2.64,0.262,3.18,2.54,3.23,2.94,0.698,2.43,5.04,2.21,0.231
CCCACTGGGCCATCAGGTCATTGATATCAACGTT,3.84,5.07,0.243,0.0844,2.19,1.57,0.893,1.95,0.424,2.04,2.77,2.09,1.65,-0.268,1.3,3.22,3.16,1.66
ACTAGTTGGTCAGGTGAGGTCACACACAATTCGG,1.77,3.37,0.914,0.637,3.1,5.46,2.28,4.89,2,3.44,4.31,4.16,4.17,1.23,4.21,4.85,5.01,4.61
ATCACTAGGTAAAGTTCAGTGAAAGATCGATAGA,3.89,3.29,1.1,0.944,1.33,1.91,1.73,1.48,1.19,2.7,2.57,2.32,2.39,1.44,1.55,1.24,0.158,2.29
CCTTACGGGTCACTCCAGGTTATAGCTTCGGAGT,3.23,3.56,0.585,0.163,2.23,4.98,0.446,3.52,1.34,3.72,3.13,4.36,4.47,1.65,4.42,4.92,0.616,1.61
CCAGGCAGGTGAGAAGGTAACTCAGCCTCGATTA,0.637,0.291,-1.38,-1.33,-0.318,-0.256,-0.513,-0.0086,-0.442,0.36,0.294,0.181,-0.0537,-0.754,0.145,0.198,-0.116,-0.279
TTACCAAGGTGAAAGGTCCTTGATGCACGCCTTG,2.49,4.34,-0.24,0.133,0.166,1.1,-0.666,2.31,-0.838,1.93,1.22,1.67,0.796,-0.243,2.47,2.28,0.542,-0.756
TCTCGAAGGACACGAAGGTCAGAGCTTTCCAGAG,1.58,1.03,-0.558,-0.971,1.64,1.54,0.219,2.12,0.163,3.34,3.75,2.99,3.73,0.817,1.94,2.03,0.331,0.435
CCTCGGAGGACAGAAGGTTAGAGCTGTCCGCTTT,-0.501,-0.792,-1.88,-2.87,-0.233,-0.354,-0.764,0.0468,-1.07,1.12,0.668,0.736,0.681,-0.0367,-0.125,0.441,-0.513,-0.565
